In PubChem BioAssay (Tox21) one finds Potency and outcome data, which are given here for 12 molecules.

Test [1] is described as follows: qHTS RealTime-Glo MT Cell Viability Assay in HEK293 cells - 24 hour (AID 1224886). Further: nearly all actives have a fitted effect of over 50% in size. Further: potency means the concentration at half of the fitted maximal effect. In short, it runs like this:
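Quantitative high-throughput screen of the Tox21 10K library in HEK293: cells and RealTime-Glo reagents plated together, compound added at 5 h, luminescence monitored through 40 h at 37 C.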
In general terms: In qHTS, concentration-response curves come from the screen itself.

Test [2] is described as follows: qHTS RealTime-Glo MT Cell Viability Assay in HEK293 cells - 8 hour (AID 1224887). Further: nearly all actives have a fitted effect of over 50% in size. Further: potency means the concentration at half of the fitted maximal effect. In short, it runs like this: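 600 HEK293 cells per well, dispensed already mixed with RealTime-Glo MT reagents. Compound dosing came 5 h later. The same wells were read for luminescence at 0, 8, 16, 24, 32 and 40 h of exposure at 37 C.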
Test [3] in a line: A CellTox Green Cytotoxicity Assay to monitor cytotoxicity in HEK293 cells - 16 hour (AID 1224888). Further: potency means the concentration at half of the fitted maximal effect; nearly all actives have a fitted effect of over 35% in size. In short, it runs like this:
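Dead-cell fluorescence measured kinetically: asymmetric cyanine dye, HEK293, 600 cells/well, 5 h settle, 23 nL cpd/DMSO, 37 C, reads 0–40 h every 8 h.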

Test [4] is described as follows: A CellTox Green Cytotoxicity Assay to monitor cytotoxicity in HepG2 cells - 8 hour (AID 1224890). Further: nearly all actives have a fitted effect of over 45% in size. Further: potency means the concentration at half of the fitted maximal effect. In short, it runs like this: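 First, HepG2 cells (600/well) mixed with reagent were plated; second, after 5 h at 37 C they received compounds via pintool; third, fluorescence was measured at 0 h through 40 h at 8 h intervals.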
The nature of test [5]: qHTS assay to identify small molecule antagonists of the estrogen receptor alpha (ER-alpha) signaling pathway using the BG1 cell line in the presence of 0.1 nM 17-beta-estradiol - cell viability counter screen (AID 1259241). Further: nearly all actives have a fitted effect of over 40% in size. Further: potency means the concentration at half of the fitted maximal effect. In short, it runs like this:
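CellTiter-Fluor read (30 min, 37C) on ER-alpha/ERE-luc VM7Luc4E2 cells; 22 hr compound treatment; agonist 0.1 nM E2 final; same-well multiplex.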

The target in test [6] is Estrogen receptor (Homo sapiens) (UniProt P03372). Nature of the test: qHTS assay to identify small molecule antagonists of the estrogen receptor alpha (ER-alpha) signaling pathway using the BG1 cell line in the presence of 0.1 nM 17-beta-estradiol (AID 1259244). Further: nearly all actives have a fitted effect of over 50% in size. Further: potency means the concentration at half of the fitted maximal effect. In short, it runs like this: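 Reporter is a stably transfected luciferase under four estrogen responsive elements in VM7Luc4E2 cells expressing native full-length ER-alpha; inhibition of 0.1 nM (final) 17beta-estradiol-driven signal over 22 h is read by luminescence.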
Estrogen receptor (Homo sapiens), sequence (P03372 whole entry, looked up): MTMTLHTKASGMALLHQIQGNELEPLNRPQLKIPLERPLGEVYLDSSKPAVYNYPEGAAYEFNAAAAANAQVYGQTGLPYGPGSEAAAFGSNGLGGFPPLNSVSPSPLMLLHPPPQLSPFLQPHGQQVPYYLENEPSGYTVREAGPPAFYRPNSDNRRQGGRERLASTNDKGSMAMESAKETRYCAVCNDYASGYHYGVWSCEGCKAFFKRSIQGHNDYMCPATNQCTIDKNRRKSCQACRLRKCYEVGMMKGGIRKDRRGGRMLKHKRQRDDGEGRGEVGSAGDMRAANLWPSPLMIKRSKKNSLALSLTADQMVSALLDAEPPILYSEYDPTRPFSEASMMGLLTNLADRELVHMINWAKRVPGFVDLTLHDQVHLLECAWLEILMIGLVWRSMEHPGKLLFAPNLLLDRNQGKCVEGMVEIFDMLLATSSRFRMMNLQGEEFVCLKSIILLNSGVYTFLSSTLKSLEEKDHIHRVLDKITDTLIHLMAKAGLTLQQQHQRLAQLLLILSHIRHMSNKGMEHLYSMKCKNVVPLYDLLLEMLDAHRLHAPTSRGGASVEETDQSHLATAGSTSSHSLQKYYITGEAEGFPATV

A short description of test [7]: qHTS assay to identify small molecule HDAC inhibitors (AID 1259364).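 Further: wild-type HCT-116 cells with endogenous class I/II HDAC activity; top concentration of the series differs between compounds; nearly all actives have a fitted effect of over 45% in size.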 In short, it runs like this:
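Quantitative high-throughput format: overnight-seeded HCT-116 cells got compounds for 2 hr at 37C; HDAC-Glo I/II reagent added, 30 min RT, luminescence measured.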

Test [8] can be described thus: qHTS assay to identify small molecule agonists of the sonic hedgehog signaling (Shh) pathway - cell viability counter screen (AID 1259366). Further: nearly all actives have a fitted effect of over 50% in size. Further: potency means the concentration at half of the fitted maximal effect. In short, it runs like this: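 Fluorescence from CellTiter-Fluor reports live cells in this counter screen. NIH/3T3-derived Gli1-Luc reporter cells receive test compounds for 24hr at 37C; reagent goes in at 23hr.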
The nature of test [9]: qHTS assay to identify small molecule antagonists of the sonic hedgehog signaling (Shh) pathway - cell viability counter screen (AID 1259367). Further: nearly all actives have a fitted effect of over 55% in size. Further: potency means the concentration at half of the fitted maximal effect. In short, it runs like this:
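Fluorescence read-out (CellTiter-Fluor, 1 hr at 37C) taken after 23 hr compound treatment of 3T3 Gli1-Luc cells stimulated with conditioned medium. Cells were seeded at 2,000 per well and pre-incubated 4 hr.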

A short description of test [10]: qHTS assay to identify small molecule agonists of the sonic hedgehog signaling (Shh) pathway (AID 1259368; calls by dose curve;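 further: NIH/3T3-derived 3T3Gli1-Luc cells carrying a stable Gli1-driven firefly luciferase reporter; series mostly up to about 92 µM; nearly all actives have a fitted effect of over 15% in size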). In short, it runs like this: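 Quantitative high-throughput format using a Gli1-driven firefly luciferase reporter line derived from NIH/3T3 cells. After a 24 hr compound treatment at 37 C and 5% CO2, luminescence reported Gli1 response element activity.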

Test [11] can be described thus: qHTS assay to identify small molecule antagonists of the sonic hedgehog signaling (Shh) pathway (AID 1259369; calls by dose curve; further: nearly all actives have a fitted effect of over 45% in size; further: potency means the concentration at half of the fitted maximal effect). In short, it runs like this: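 Stable Gli1-Luc reporter NIH/3T3 clone; quantitative HTS in stimulated mode with conditioned medium. Luminescence measured after 24hr compound treatment at 37 C.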
Test [12] deals with Estrogen receptor beta (Homo sapiens) (UniProt Q92731). As to the kind of experiment: qHTS assay to identify small molecule agonists of the estrogen receptor beta (ER-beta) signaling pathway (AID 1259377; active means well fitted activation curve with a large enough effect in the signal ratio in the repeat runs, not every such curve was filed as active; the % refers to the signal ratio). In short, it runs like this: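 Screening used GripTite ER-beta-UAS-bla cells held in 2% charcoal-stripped FBS medium. After overnight (16 hr) compound incubation at 37C, beta-lactamase activity was detected with a FRET substrate by fluorescence.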
Estrogen receptor beta (Homo sapiens), sequence (Q92731 whole entry, looked up): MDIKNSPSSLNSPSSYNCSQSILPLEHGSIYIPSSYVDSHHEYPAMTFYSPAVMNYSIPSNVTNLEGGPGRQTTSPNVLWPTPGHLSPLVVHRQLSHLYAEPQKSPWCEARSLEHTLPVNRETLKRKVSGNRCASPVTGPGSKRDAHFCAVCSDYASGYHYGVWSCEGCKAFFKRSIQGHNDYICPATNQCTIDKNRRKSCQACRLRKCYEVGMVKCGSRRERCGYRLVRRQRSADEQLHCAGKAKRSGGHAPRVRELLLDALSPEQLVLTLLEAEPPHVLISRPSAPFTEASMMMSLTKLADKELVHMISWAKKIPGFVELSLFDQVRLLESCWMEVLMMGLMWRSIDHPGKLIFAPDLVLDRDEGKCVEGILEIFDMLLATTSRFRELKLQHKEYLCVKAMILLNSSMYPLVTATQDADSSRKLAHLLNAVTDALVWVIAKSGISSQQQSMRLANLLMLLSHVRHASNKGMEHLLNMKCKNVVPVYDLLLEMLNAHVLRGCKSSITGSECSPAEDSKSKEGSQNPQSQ

Test [13] has the same target. Nature of the test: qHTS assay to identify small molecule antagonists of the estrogen receptor beta (ER-beta) signaling pathway (AID 1259378; active means well fitted inhibition curve with a large enough effect in the signal ratio in the repeat runs, not every such curve was filed as active; the % refers to the signal ratio; further: potency means the concentration at half of the fitted maximal effect). In short, it runs like this: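 ER-beta-UAS-bla HEK293T cells in 2% charcoal-stripped FBS medium treated with compound plus 1nM final 17-beta-estradiol for 16 hr at 37C. Beta-lactamase reporter read by FRET substrate fluorescence after 2 hours at room temperature.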

Test [14] can be described thus: qHTS RealTime-Glo MT Cell Viability Assay in HepG2 cells - 16 hour (AID 1224885). Further: nearly all actives have a fitted effect of over 50% in size. Further: potency means the concentration at half of the fitted maximal effect. In short, it runs like this: (§1)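 Compound treatment began 5 h after plating HepG2 cells (600/well) with NanoLuc luciferase and prosubstrate. Plates stayed at 37 C for 40 h; luminescence was captured at six time points, 0 h through 40 h.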
Test [15] can be described thus: qHTS RealTime-Glo MT Cell Viability Assay in HepG2 cells - 0 hour (AID 1224889). Further: nearly all actives have a fitted effect of over 50% in size. In short, it runs like this: as §1
Test [16] can be described thus: qHTS assay to identify small molecule antagonists of the androgen receptor (AR) signaling pathway using the MDA cell line in the presence of 0.5 nM R1881 - cell viability counter screen (AID 1259242). Further: nearly all actives have a fitted effect of over 45% in size. Further: potency means the concentration at half of the fitted maximal effect. In short, it runs like this:
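qHTS format. MDA-kb2 (MMTV-luc, AR/GR responsive) + cpd + 0.5 nM R1881 final, 16 hr 37C/0% CO2 → CellTiter-Fluor 30 min → fluorescence intensity.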

A short description of test [17]: qHTS assay to identify small molecule HDAC inhibitors - cell viability counter screen (AID 1259365). In short, it runs like this:
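To flag cytotoxic hits, 1,500 wild-type HCT-116 cells per well, plated the day before, receive test compounds for 2hr at 37 C before CellTiter-Glo reagent and a luminescence read.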

Test [18] concerns the target Androgen receptor (Homo sapiens) (UniProt P10275). As to the kind of experiment: qHTS assay to identify small molecule antagonists of the androgen receptor (AR) signaling pathway using the MDA cell line in the presence of 0.5 nM R1881 (AID 1259243). Further: nearly all actives have a fitted effect of over 50% in size. In short, it runs like this:
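Antagonist mode quantitative HTS in MDA-kb2 MMTV-luciferase cells, agonist R1881 at 0.5 nM final, 16 hr exposure at 37C and 0% CO2, luminescent detection.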

Test [19] can be described thus: qHTS assay to identify small molecule phospholipidosis (PLD) inducers (AID 1259344; active means well fitted curve in the direction sought with a large enough effect; an effect the other way counts as inactive or inconclusive). In short, it runs like this:
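Read-out is LipidTOX Red fluorescence (ex 595/em 615) imaged in HepG2 cells after 24 h compound exposure at 37 C, with Hoechst nuclear counterstain (ex 352/em 461) allowing per-cell normalisation.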

Unmarked numbers belong to inactive results. Inconclusive results are not listed. Activity calls are given as the source filed them. Unless noted, the call rests on the fitted dose curve; in most records, active means well fitted curve in the direction sought with a large enough effect in the repeat runs; inconclusive means weak or mixed curves; inactive means no such curve, though single readings can be large; an effect the other way counts as inactive or inconclusive.

Androgen receptor (Homo sapiens), sequence (P10275 whole entry, looked up): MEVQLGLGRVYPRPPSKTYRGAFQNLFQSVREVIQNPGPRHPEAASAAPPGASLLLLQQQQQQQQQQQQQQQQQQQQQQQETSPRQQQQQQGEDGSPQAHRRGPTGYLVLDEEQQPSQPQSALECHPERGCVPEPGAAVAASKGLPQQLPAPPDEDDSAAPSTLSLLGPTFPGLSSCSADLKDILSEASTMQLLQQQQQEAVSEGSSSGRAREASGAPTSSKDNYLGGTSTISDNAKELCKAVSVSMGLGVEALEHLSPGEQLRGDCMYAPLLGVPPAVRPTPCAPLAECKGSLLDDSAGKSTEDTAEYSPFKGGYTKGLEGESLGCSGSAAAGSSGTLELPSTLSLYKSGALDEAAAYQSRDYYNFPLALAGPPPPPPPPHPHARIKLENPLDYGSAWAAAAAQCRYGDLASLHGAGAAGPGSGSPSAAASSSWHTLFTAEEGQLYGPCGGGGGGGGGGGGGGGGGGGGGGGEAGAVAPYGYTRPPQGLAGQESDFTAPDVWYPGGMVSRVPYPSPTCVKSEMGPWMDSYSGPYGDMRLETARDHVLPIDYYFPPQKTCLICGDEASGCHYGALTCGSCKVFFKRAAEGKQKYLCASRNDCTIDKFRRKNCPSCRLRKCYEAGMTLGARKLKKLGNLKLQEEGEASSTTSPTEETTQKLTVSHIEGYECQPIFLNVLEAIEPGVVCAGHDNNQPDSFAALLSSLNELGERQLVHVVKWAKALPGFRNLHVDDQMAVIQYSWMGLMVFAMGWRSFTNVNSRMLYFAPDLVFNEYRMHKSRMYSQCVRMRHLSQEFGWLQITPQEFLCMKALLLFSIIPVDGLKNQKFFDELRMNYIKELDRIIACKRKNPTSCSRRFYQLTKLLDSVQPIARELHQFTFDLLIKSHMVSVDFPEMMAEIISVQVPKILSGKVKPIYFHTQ

For `NCc1cccc(C2CCN(C(=O)c3ccc(C#Cc4ccccc4F)o3)CC2)c1`, the Potency is 54.9 µM (active) in [1]; 43.6 µM (active) in [2]; 49 µM (active) in test [3]; 49 µM (active) in [4]; 68.6 µM (active) in [5]; 68.6 µM (active) in test [6]. Further, the Potency in [8] is 30.6 µM (active); in test [9], 24.3 µM (active); in test [11], 6.11 µM (active); in [13] it was 54.5 µM (active). The Potency result in test [7] and in test [10] was “inactive” in each case. Besides, in test [12], the outcome was inactive.

In the case of `NCc1ccco1`, the Potency result in test [14], in test [2], in test [15], in test [4], in test [5] and in test [16] was “inactive” throughout. Besides, the Potency entry in test [7], in test [17], in test [8], in test [9], in test [10] and in test [11] was “inactive” throughout. In addition, the Potency result in [13] was “inactive”. Further, in [12], the result was inactive.

Regarding `CCCCCCCCCC[N+](C)(CCCCCCCCCC)CCC[Si](OC)(OC)OC`, the Potency is 49 µM (active) in test [14], 19.5 µM (active) in [2], 49 µM (active) in [3] and 43.6 µM (active) in test [4]. Also, the Potency result in test [15], in [5], in test [6], in test [7], in test [10] and in test [13] was “inactive” each time. Besides, in [12], the call was inactive.

`Oc1ccc(Cl)cc1C1CCCC1`: the Potency in test [2] is 27.5 µM (active); in [4], 49 µM (active). Further, the Potency result in test [15], in test [5], in test [16], in test [6], in [7] and in test [17] was “inactive” each time. Besides, the Potency entry in test [8], in test [9] and in [10] was “inactive” each time. For the same molecule, the outcome in test [12] was inactive.

`O=C1OC2(c3ccccc31)c1ccc(O)c(Br)c1Oc1c2ccc(O)c1Br`: the Potency is 21.9 µM (active) in test [3] and 12.3 µM (active) in [4]. Also, the Potency result in [5], in test [18], in test [7], in test [17], in test [10] and in test [11] was “inactive” throughout.

Take `CCCCCCCCCCCCCCCC[n+]1ccccc1`: in [19], the Potency result was “inactive”.

Turning to `CC(C)(Oc1ccc(C2CCCc3ccccc32)cc1)C(=O)O` (stereo unspecified), the Potency entry in [19] is “inactive”.

As to `CCCCCCCCCCCCN1CCCC1=O`, the Potency entry in [15], in test [5], in test [16], in test [6], in [7] and in test [9] was “inactive” in each case. For the same molecule, the Potency result in [10] and in test [11] was “inactive” each time. For the same molecule, the Potency in [13] is 48.6 µM (active).

Take `CCOc1ccc([N+](=O)[O-])cc1`: the Potency entry in test [14], in test [15], in [4], in [5], in test [16] and in [6] was “inactive” in each case. Also, the Potency entry in [7], in test [17], in [9] and in [10] was “inactive” in each case. Further, in [12], the result was inactive. Further, the Potency in test [13] was 9.83 µM (active).

For the molecule `CC(C)C[C@H](NC(=O)[C@@H](COC(C)(C)C)NC(=O)[C@H](Cc1ccc(O)cc1)NC(=O)[C@H](CO)NC(=O)[C@H](Cc1c[nH]c2ccccc12)NC(=O)[C@H](Cc1cnc[nH]1)NC(=O)[C@@H]1CCC(=O)N1)C(=O)N[C@@H](CCCN=C(N)N)C(=O)N1CCC[C@H]1C(=O)NNC(N)=O`, in test [19], the Potency entry was “inactive”.

Regarding `O=C1CCCCCCCCCCCCCC1`, the Potency entry in [14], in test [1], in [2], in test [15], in test [4] and in test [5] was “inactive” each time. Besides, the Potency entry in [16], in test [7], in test [17], in test [8], in [9] and in test [10] was “inactive” throughout. Further, the Potency result in test [11] and in [13] was “inactive” in each case. In addition, in test [3], the Potency was 43.6 µM (active). Moreover, the outcome in test [12] was inactive.

Take `CN1CCN(c2ccccc2/C=C2\SCCN(c3ccc(Cl)c(Cl)c3)C2=O)CC1`: the Potency in [14] is 43.6 µM (active); in test [1], 12.3 µM (active); in test [2], 12.3 µM (active); in [3], 49 µM (active); in test [16], 48.6 µM (active); in test [8] it was 27.3 µM (active). The Potency in test [9] was 54.5 µM (active); in [11] it was 5.45 µM (active). The Potency result in [15], in test [5], in test [6], in [7] and in test [10] was “inactive” each time.
